Laboratory results as given in PubChem BioAssay (NCI).
Compounds without any hit were thinned out: in the full panel of roughly 83,000, 20% have a hit.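 Each cell line was grown in a 96-well plate and treated with one concentration of compound for 48 hours. Values below 10 were considered active.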 Active and inactive are the calls of the source.

How the values were obtained:
Experiment in all cases: NCI-60 one-dose screen, 48 h (100 = growth as untreated, 0 = no growth, -100 = all killed)
Details in all cases: 10 µM unless noted
[1] = system: SK-MEL-2 melanoma
[2] = system: EKVX NSCLC
[3] = system: SN12C renal
[4] = system: UO-31 renal
[5] = system: TK-10 renal
[6] = system: ACHN renal
[7] = system: CAKI-1 renal
[8] = system: A498 renal
[9] = system: CCRF-CEM leukemia
[10] = system: MOLT-4 leukemia

Measured: growth

CCOC(=O)C(c1ccccc1)N1C(=O)c2ccccc2C1=O (stereo not given)
inactive: [1] 104% | [2] 91.4% | [3] 104% | [4] 91.4% | [5] 106% | [6] 102% | [7] 86.4% | [8] 89.3% | [9] 102% | [10] 101%

COc1ccc2nc3c(cc2c1)C(=O)CC(c1ccccc1)C3 (stereo not given)
inactive: [1] 70% | [2] 44.5% | [3] 40.7% | [4] 34.5% | [5] 64% | [6] 43.9% | [7] 31.3% | [9] 10.7% | [10] 17.8%
active: [8] -13.5%

Fc1cc2[nH]ncc2c2c3c(c(-c4cn[nH]c4C(F)(F)F)nc12)C1CCC3C1 (stereo not given)
active: [1] -32.6% | [3] 6.09% | [4] -44.2% | [5] -11.2% | [6] -0.693% | [7] -5.2% | [8] -80.2% | [10] 6.06%
inactive: [2] 28.2% | [9] 11.5%

Cn1cc(-c2noc(-c3cn(C)c4ncc(Br)cc34)n2)c2cc(Cl)ccc21
inactive: [1] 82.4% | [2] 62.7% | [3] 50.5% | [4] 71.8% | [5] 64.7% | [6] 31.8% | [7] 50.8% | [8] 84.8% | [9] 68.6% | [10] 67.7%

CCOC(=O)c1cc(C#N)n2ncc3ccccc3c12
inactive: [1] 108% | [2] 94.9% | [3] 95.3% | [4] 84.1% | [5] 91.4% | [6] 91.6% | [7] 86.5% | [8] 72.4% | [9] 106% | [10] 89.7%

CCN(CC)c1ccc(/C=C/C=C2\NC(=O)NC2=O)cc1
active: [1] -13.5% | [5] 8.35%
inactive: [2] 61.5% | [3] 47.4% | [4] 36.4% | [6] 47.2% | [7] 16.7% | [8] 22.4% | [9] 40% | [10] 41.1%

CC1=CC[C@@H]2C(C)(C)[C@@H](O)CC[C@@]2(C)[C@@H]1COc1ccc2ccc(=O)oc2c1
inactive: [1] 68.1% | [2] 72.4% | [3] 32.5% | [5] 82.3% | [6] 48.6% | [7] 36.5% | [8] 83.2% | [9] 41.7% | [10] 37.3%
active: [4] 2.21%

O=C1CN(Cc2ccc(C(=O)NO)cc2)C(=O)[C@@H](Cc2ccccc2)N1
inactive: [1] 112% | [2] 98.9% | [3] 102% | [4] 92.9% | [5] 106% | [6] 103% | [7] 94.1% | [8] 94.7% | [9] 105% | [10] 101%

COc1cc(C)cc2oc3oc(=O)c(-c4nc5ccccc5s4)cc3c(=O)c12
inactive: [1] 113% | [2] 105% | [3] 98.4% | [4] 74.6% | [5] 101% | [6] 100% | [7] 91.8% | [8] 85.1% | [9] 107% | [10] 106%

CCOC(=O)c1nn(C2CCCCO2)c2ccc(NC(=O)CN3CCCC3)cc12 (stereo not given)
inactive: [1] 107% | [2] 95.8% | [3] 98.9% | [4] 84.4% | [5] 103% | [6] 101% | [7] 91.5% | [8] 78.9% | [9] 108% | [10] 99.3%

O=C(Nc1cccc2cccnc12)c1cc(C(=O)c2ccc(Cl)cc2)n2ccc(-c3ccncc3)cc12
inactive: [1] 112% | [2] 107% | [3] 101% | [4] 81.4% | [5] 108% | [6] 99.7% | [7] 83.4% | [8] 90.5% | [9] 115% | [10] 129%

C=C(CC(=O)OC)C(C)=O
inactive: [1] 118% | [2] 99% | [3] 100% | [4] 88.2% | [5] 107% | [6] 109% | [7] 101% | [8] 95.1% | [9] 118% | [10] 95.2%

CSc1nc(=S)c2nc(SC)n(-c3ccccc3)c2[nH]1
inactive: [1] 83.1% | [2] 105% | [3] 96.7% | [4] 83.9% | [5] 96.9% | [6] 102% | [7] 90.9% | [8] 86.6% | [9] 82.5% | [10] 107%

C#CCC(C(=O)OCC)C(=O)OCC
inactive: [1] 107% | [2] 95.1% | [3] 109% | [4] 85% | [5] 98.7% | [6] 102% | [7] 93.6% | [8] 94.6% | [9] 104% | [10] 100%

O=C(Oc1ccc(Cl)cc1[N+](=O)[O-])Oc1ccc(Cl)cc1[N+](=O)[O-]
inactive: [1] 103% | [2] 108% | [3] 107% | [4] 88.8% | [5] 120% | [6] 108% | [7] 104% | [8] 154% | [9] 102% | [10] 97.8%

COc1ncc(-c2ccc3nc(N)n(-c4ccccc4C(F)(F)F)c(=O)c3c2)cc1S(=O)(=O)Nc1ccc(F)cc1F
inactive: [1] 29.2% | [2] 20.9% | [3] 56% | [5] 54.5% | [6] 69.3% | [7] 17.3% | [9] 24.5% | [10] 74.5%
active: [4] -13.4% | [8] -22.2%

Cc1cc(SC#N)ncn1
inactive: [1] 66.9% | [2] 101% | [3] 94.9% | [4] 96.2% | [5] 101% | [6] 98.4% | [7] 98.9% | [8] 102% | [9] 88% | [10] 109%

O=C1Nc2ccccc2/C1=C/C(=O)c1ccc(N2CCCC2)cc1
inactive: [1] 58.7% | [2] 76.1% | [3] 15.6% | [4] 47.1% | [5] 42.8% | [6] 30.7% | [7] 18.1% | [8] 65.8% | [9] 10.4%
active: [10] 3.55%

CCOc1ccc(S(=O)(=O)Nc2ccc3c(c2)N(S(=O)(=O)CC)CCC3)cc1
inactive: [1] 111% | [2] 96.1% | [3] 85.1% | [4] 80.9% | [5] 80.9% | [6] 45% | [7] 55.1% | [8] 69.3% | [9] 81.1% | [10] 71%

OC(c1ccc(Cl)cc1)(c1ccc(Cl)cc1)C(O)(c1ccc(Cl)cc1)c1ccc(Cl)cc1
inactive: [1] 68.4% | [2] 49% | [3] 29.8% | [4] 25.7% | [5] 29.1% | [6] 61.8% | [7] 46.8% | [8] 64.4% | [9] 32.8% | [10] 22.7%

CCCCCCCCCCCCCCCCCCNC(=S)N/N=C/c1ccc(OC)c(OC)c1
inactive: [1] 111% | [2] 92.9% | [3] 93.4% | [4] 77.1% | [5] 104% | [6] 102% | [7] 93.9% | [8] 82.4% | [9] 91.7% | [10] 100%

C=C1C(=O)O[C@H]2[C@H]1CC/C(COC(=O)NCc1ccc(Cn3c(=O)sn(-c4ccc(Cl)cc4)c3=O)cc1)=C\CC[C@@]1(C)O[C@@H]21
inactive: [1] 88.2% | [2] 99.6% | [3] 70.4% | [4] 57.7% | [5] 45% | [6] 65.5% | [7] 61% | [8] 107% | [10] 23.2%
active: [9] 0.529%

CC(C)=CC/C=C(/C)[C@H]1CC[C@]2(C)[C@@H]1CC[C@@H]1[C@@]3(C)CCCNC(C)(C)[C@@H]3CC[C@]12C
active: [1] -70% [100 µM] | [2] -71.2% [100 µM] | [3] -85.2% [100 µM] | [4] -82.1% [100 µM] | [5] -67% [100 µM] | [6] -77% [100 µM] | [7] -79.9% [100 µM] | [8] -88.6% [100 µM] | [9] -15.7% [100 µM] | [10] -25.6% [100 µM]

Cc1cc(-c2ccc(N=Nc3c(S(=O)(=O)O)cc4cc(S(=O)(=O)O)cc(N)c4c3O)c(C)c2)ccc1N=Nc1cc(S(=O)(=O)O)c2ccccc2c1O
inactive: [1] 111% | [2] 81.1% | [3] 98.1% | [4] 73.1% | [5] 102% | [6] 95.4% | [7] 78.9% | [8] 96.4% | [9] 106% | [10] 102%

COc1ccc2nc3c(cc2c1)C(=O)CC(C(F)(F)F)C3 (stereo not given)
active: [8] -7.7% | [9] 9.88%
inactive: [1] 83.9% | [2] 55.9% | [3] 42.1% | [4] 46.6% | [5] 69.2% | [6] 49.2% | [7] 37.1% | [10] 15.3%

O=C(O)c1cn(C2CC2)c2cc(N3CCN(Cc4c(O)ccc5ccccc45)CC3)c(F)cc2c1=O
active: [7] 4.12% | [8] -16.6%
inactive: [1] 73.8% | [2] 60.4% | [3] 30.3% | [4] 40.1% | [5] 61.4% | [6] 53.9% | [9] 67.7% | [10] 31.6%
